Measurements: PubChem BioAssay (NCATS)
Unmarked numbers belong to inactive results. No rule for the calls is given here.

The compounds below were run on HIV-1 nucleocapsid protein NCp7 (binding to TG oligonucleotide) (assay: HIV Nucleocapsid (AID 346;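 also: potency is for inhibitors that block NC binding and lower polarization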)). Settings: HIV-1 NC / fluorescein-TGTGTGTG probe, fluorescence polarization.
How it was run: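 Fluorescence polarization readout: labelled TG4xF oligo (10 nM) with 100 nM nucleocapsid protein, high-salt (250mM NaCl) Hepes pH 7.5 buffer containing zinc and fresh reducing agents. Compounds added by pin tool; incubation 1 hr, room temperature.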
Potency is read from the fitted curve at half-maximal effect.

Row | SMILES | Potency
1 | CS(=O)(=O)N1CCC2(CCCN(c3ccncc3)C2)CC1 | > 20 µM
2 | COC(=O)N1CCC2(CC1)CCN(c1ncccn1)CC2 | > 20 µM
3 | COCC(=O)N1CCC2(CCCN(c3ccncc3)C2)CC1 | > 20 µM
4 | Cc1nc2cnc(Oc3ccccc3)nc2n(CCc2ccccc2)c1=O | > 20 µM
5 | COCC(=O)N1CCC2(CCCN(Cc3ccc(C#N)cc3)C2)CC1 | > 20 µM
6 | Cc1noc(C)c1-c1cncnc1Nc1ccccc1 | > 20 µM
7 | CN(C)C(=O)c1ccc(-c2nc(Nc3ccncc3)c3ccccc3n2)cc1 | > 20 µM
8 | Cc1cccc(CNc2ncnc3ccc(-c4ccoc4)cc23)c1 | > 20 µM
9 | COc1ccccc1-c1ccc2ncnc(NC3CCNCC3)c2c1 | > 20 µM
10 | Cc1cnc(CNc2ccnc(-c3cccc(NS(C)(=O)=O)c3)n2)cn1 | > 20 µM
11 | COc1ccc2[nH]cc(CCNc3ccnc(-c4ccoc4)n3)c2c1 | > 20 µM
12 | Cc1noc(C)c1-c1cc(N2CCN(C)CC2)ncn1 | > 20 µM
13 | COCCn1c(=O)c(C)nc2cnc(OCc3ccccc3)nc21 | > 20 µM
14 | COCCNc1ncnc2ccc(-c3ccoc3)cc12 | > 20 µM
15 | COc1ccccc1CN1CC[C@@]2(CCCN(C(=O)c3ccncc3)C2)C1 | > 20 µM
16 | N#CCCn1c(=O)c(-c2ccc(F)cc2)nc2cnc(N3CCNCC3)nc21 | > 20 µM
17 | Cc1noc(C)c1-c1nc(Nc2ccc(F)cc2)c2ccccc2n1 | > 20 µM
18 | O=C(c1cnccn1)N1CCC2(CC1)CCN(C(c1ccccc1)c1ccccc1)CC2 | > 20 µM
19 | COCCn1c(=O)c(-c2ccc(F)cc2)nc2cnc(Oc3cccc(Cl)c3)nc21 | > 20 µM
20 | CCNc1ncc2nc(-c3cccs3)c(=O)n(Cc3cccc(OC)c3)c2n1 | > 4 µM

Row | SMILES | Potency
21 | Cc1noc(C)c1C(=O)N1CCC2(CCCN(Cc3ccccc3)C2)CC1 | > 20 µM
22 | COc1ccc(-n2c(=O)c(-c3ccc(Cl)cc3)nc3cnc(N4CCNCC4)nc32)cc1 | > 20 µM
23 | COc1ccc(-n2c(=O)c(CCc3ccccc3)nc3cnc(N4CCN(C)CC4)nc32)cc1 | > 20 µM
24 | COCCn1c(=O)c(-c2cccc(C#N)c2)nc2cnc(Oc3ccc(OC)cc3)nc21 | > 20 µM
25 | O=S(=O)(c1ccccc1)N1CCC2(CCN(Cc3ccccc3)CC2)CC1 | > 20 µM
26 | COCCNc1ccnc(-c2cccc(NS(C)(=O)=O)c2)n1 | > 20 µM
27 | COC(=O)N1CCC2(CCCN(c3ccncc3)C2)CC1 | > 20 µM
28 | O=c1c(-c2ccc(F)c(F)c2)nc2cncnc2n1Cc1ccccc1Cl | > 20 µM
29 | COc1ccc2[nH]cc(CCNc3cc(-c4ccccc4CN(C)C)ncn3)c2c1 | > 20 µM
30 | COc1ccc(CNc2ncnc3ccc(-c4ccoc4)cc23)c(OC)c1 | > 20 µM
31 | CCNc1ncc2nc(-c3ccccc3)c(=O)n(C)c2n1 | > 20 µM
32 | COc1ccccc1CCn1c(=O)c(-c2cc(F)cc(F)c2)nc2cncnc21 | > 20 µM
33 | CN(C)c1ncc2nc(-c3ccc(F)cc3)c(=O)n(-c3ccccc3)c2n1 | > 20 µM
34 | CN1CCN(c2ncnc3ccc(-c4cccc(C#N)c4)cc23)CC1 | > 20 µM
35 | Cc1cnc(CNc2ncnc3ccc(-c4cccc(C#N)c4)cc23)cn1 | > 20 µM
36 | Clc1ccccc1-c1nc(NCCN2CCOCC2)c2ccccc2n1 | > 20 µM
37 | CS(=O)(=O)Nc1cccc(-c2cncnc2NCc2cccs2)c1 | > 20 µM
38 | O=c1c(CCc2ccccc2)nc2cnc(Oc3cccc(Cl)c3)nc2n1C[C@H]1CCCO1 | > 20 µM
39 | c1csc(CNc2ccnc(-c3ccoc3)n2)c1 | > 20 µM
40 | O=c1c(-c2cccs2)nc2cnc(Oc3ccccc3)nc2n1C1CC1 | > 20 µM
